FGF22 binding – binders of human FGF22 protein, primary screen, FGF22 synaptogenesis inhibitor project, biophysical, thermal shift, single point; recombinant FGF22 thermal shift, SYPRO orange fluorescence; percent of sucrose octasulfate shift, DMSO zero; activity (Tm shift, normalised), % at 9.99 µM; 340,000 tested, 1.5% active;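 active = mean Tm shift, scaled 0 neutral to 100 positive control, at about 1.3% or above, every replicate too, limit read from the data; inconclusive = no clear call, values can overlap the other calls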
Target sequence (Q9HCT0 whole entry, looked up): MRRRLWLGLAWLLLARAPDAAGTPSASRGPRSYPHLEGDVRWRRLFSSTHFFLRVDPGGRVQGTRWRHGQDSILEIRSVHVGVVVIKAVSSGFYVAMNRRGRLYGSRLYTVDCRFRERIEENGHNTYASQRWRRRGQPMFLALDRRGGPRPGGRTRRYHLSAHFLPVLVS
esBAF inh – Bmi1 luciferase reporter increase in mESCs, primary screen, esBAF inhibitor project, mouse ES cells, Bmi1 luciferase knock-in, single point. 24 h; 100% = twice the neutral-well signal. reporter increase, % at 12.5 µM. 350,000 tested, 2% active. AID 602393, 2012; in the data active = activation above about 40%; inconclusive = no clear call, values can overlap the other calls;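 also: 0% = median of the plate's neutral control wells and 100% = double that signal; a rise in the Bmi1 reporter signal indicates esBAF inhibition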
SMARCA2 activ – SMARCA2 (BRM) function activators, primary screen, cell-based, luminescence, high throughput; MG213 cells, MMTV-luciferase reporter, dexamethasone, overnight; activation, % at 9.1 µM; AID 652017, 2013; 370,000 tested, 1% active; in the data active = activation above about 7.8%;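 also: 0% = vehicle wells and 100% = reference activator wells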
Wnt act – Wnt/beta-catenin pathway activators, primary screen, cell-based, plate reader, single point; Wnt/beta-catenin reporter cell assay, activator; activation, % at 9.35 µM; 300,000 tested, 1.2% active; AID 743398, 2014; in the data active = activation above about 30%, passing the limit was not always enough; inconclusive = no clear call, values can overlap the other calls;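 also: 0% = neutral control wells and 100% = positive control wells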
MLL AF4-AF9 inh – inhibitors of AF4 peptide binding to AF9, primary screen, biochemical, AlphaScreen, biotin-AF4 peptide, FLAG-AF9, single point. inhibition, % at 10 µM. AID 651704, 2012. 350,000 tested, 0.47% active. Protein AF-9 (Homo sapiens), P42568;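 active = every replicate reaching a set inhibition limit, whatever the replicate mean, cut at about 25% in these data; inconclusive = mean inhibition reaches that limit but some replicates miss it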;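 also: 0% = plate neutral control median and 100% = total signal loss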
MITF act – activators of MITF-driven TRPM1 promoter reporter, primary screen, cell-based, SK-MEL-5, luciferase, single point; SK-MEL-5 TRPM1-promoter luciferase, 24 h; % of positive control, neutral wells = 0; 300,000 tested, 0.75% active; activation, % at 12.5 µM;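 active = mean activation of at least 80% with every replicate also reaching 80%; inconclusive = mean reaches 80% but some replicate falls short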;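 also: 0% = neutral control wells and 100% = parthenolide positive control wells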
Numbers without * were called inactive; ? = inconclusive; / = no result shown. Shown are actives, neighbours in structure and some others; about 4.3% of the full set was active somewhere.

SMILES	FGF22 binding	esBAF inh	SMARCA2 activ	Wnt act	MLL AF4-AF9 inh	MITF act
COc1ccc(NC(=O)Nc2ccc3c(c2)C(=O)N([C@@H](C)CO)C[C@H](C)[C@@H](CN(C)Cc2ccc(Cl)c(Cl)c2)O3)cc1	0	2	/	/	3	/
Cc1ccc(-c2nnc(Oc3cccc(C)c3)c3ccccc23)cc1	/	53*	2	2	/	41
COc1cc(OC)cc(C(=O)N/N=C2/SCC(=O)N2Cc2ccco2)c1	0	-2	0	0	1	-2
O=C(NC1=NCCS1)Nc1ccccc1	/	/	2	42*	/	41
COc1ccc(-c2nc3ccccc3nc2-c2ccccc2)cc1	0	-1	0	/	-2	-8
C[C@H](CO)N1C[C@H](C)[C@H](CN(C)Cc2ccccn2)Oc2ncc(C#CC(C)(C)O)cc2C1=O	0	2	/	/	-6	/
COC(=O)/C(=N/Nc1ccccc1)N1CCCc2ccccc21	-1	/	3	0	37*	-5
C/C=C/c1ccc2c(c1)O[C@H](CN(C)C(=O)c1cccc(F)c1)[C@@H](C)CN([C@@H](C)CO)S2(=O)=O	0	0	/	/	3	/
Cn1c(=O)c2[nH]c(Cc3cccc(O)c3)nc2n(C)c1=O	/	-2	-2	-7	1	-15
Cc1ccc(NC(=O)C2C3/C=C\CCCCC32)cc1 (stereo unspecified)	0	/	6	16	1	94*
C[C@@H]1CN([C@H](C)CO)C(=O)c2cc(N(C)C)ccc2O[C@@H](C)CCCCO[C@H]1CN(C)C(=O)Nc1ccc(F)cc1	/	-4	/	/	/	/
COc1cccc(-c2ncc3ccccn23)c1	/	52*	5	4	/	57
C[C@H](CO)N1C[C@H](C)[C@H](CN(C)S(=O)(=O)c2ccc(F)cc2)Oc2c(NC(=O)Nc3ccc(F)cc3)cccc2C1=O	0	-13	/	/	-1	/
CCOC(=O)c1c(C)[nH]c2cc(Br)c(O)cc12	/	54*	3	48*	/	/
O=C1CSC(c2ccccc2)N1Nc1nc(N2CCOCC2)nc(N2CCOCC2)n1 (stereo unspecified)	43*	-7	-1	-2	-1	-11
Cc1nc2ccc(NC(=O)Cc3ccccc3F)cc2s1	0	/	3	-1	-2	121*
O=C(NCCCc1ccccc1)c1cccc(NC(=O)c2ccccc2)c1	0	7	-2	-1	0	4
O=C(c1cccc(F)c1)N1C[C@@H]2[C@H](c3ccccc31)[C@@H](CO)N2C(=O)Cc1ccccc1	-1	-5	/	/	-2	/
Cc1ccnc(NC(=S)NC(=O)c2cccs2)c1	0	/	4	34*	2	65
Cc1oc(C(=O)O)cc1COc1ccccc1Cl	/	-3	4	59*	/	-10
COC(=O)C1CN(Cc2ccc(OC)cc2)CCS(=O)(=O)N1Cc1ccc(F)cc1 (stereo unspecified)	/	/	-6	/	/	/
C[C@H](CO)N1C[C@H](C)[C@@H](CN(C)S(=O)(=O)c2cn(C)cn2)OCCCC[C@H](C)Oc2ccc(NC(=O)c3ccncc3)cc2C1=O	0	-1	/	/	-2	/
O=[N+]([O-])c1ccc(C[n+]2cccc3c4ccccc4ccc32)cc1	43*	-10	-6	0	0	-25
O=C(Nc1ccc2c(c1)OCO2)c1ccc(Br)s1	/	12	6	/	/	25
CC1CN(C)C(C)C/C1=N/Oc1ccccc1[N+](=O)[O-] (stereo unspecified)	44*	5	-2	0	3	5
SMILES	FGF22 binding	esBAF inh	SMARCA2 activ	Wnt act	MLL AF4-AF9 inh	MITF act
CC(C)CNC(=O)OCc1cn(Cc2ccc(F)cc2F)nn1	/	/	0	/	/	/
CCN(CC)CCn1c(SCC(=O)NCc2ccco2)nc2c(sc3ccccc32)c1=O	/	2	5	47*	/	/
Cn1cnc2cc(NC(=O)c3cccs3)ccc21	0	/	-1	13	-1	93*
Cc1ccc(O)c(C2=Nc3ccccc3C2(C)C)c1	0	67*	0	-1	9	98*
Cc1ccc(-c2nnc(-c3ccc(Br)cc3)o2)o1	/	64*	5	27	/	/
CC(=O)Cc1nsc(NC(=O)c2ccc(Br)o2)n1	0	10	-1	-1	-3	6
O=C(CSc1nnc(-c2ccncc2)o1)Nc1ccccc1Cl	/	34	2	-1	/	33
O=C(NC1CCCC1)C1(C(=O)C2CC2)CC(c2ccccn2)=NO1 (stereo unspecified)	/	/	1	/	/	/
O=C(NCC(F)(F)F)[C@@H]1[C@@H](CO)[C@@H]2Cn3c(cccc3=O)[C@H]1N2C(=O)C1CCC1	0	0	/	/	-3	/
OC(c1ccc(-c2ccccc2)cc1)c1ncc(-c2ccccc2Cl)[nH]1 (stereo unspecified)	0	-6	0	-7	-4	/
COc1cc(/C=N/N(C)c2ccccc2)cc(Cl)c1O	/	50*	2	9	/	24
COC(=O)[C@]12C[C@H](CC(=O)NCCCCc3ccccc3)C(=O)N(Cc3ccco3)C1=C[C@H](C(C)C)O[C@@H]2C1CC1	/	/	-3	/	/	/
Clc1nc2ccccc2cc1-c1nnn(-c2ccccc2)n1	0	62*	3	27	-5	/
COCCNC(=O)C[C@H]1CC[C@H]2[C@@H](COC[C@@H](O)CN2Cc2cccc(-c3ccncc3)c2)O1	0	2	/	/	-14	/
S=C1NCN(CC2CC2)CN1	0	/	-5	1	11	/
CCOc1ccc(Nc2nc(N)nc(CSC(=S)N3CCN(c4ccccc4)CC3)n2)cc1	0	1	-3	-4	35*	/
CN(C)CC#Cc1ccc([C@H]2[C@H]3CN(C(=O)Nc4ccc(F)cc4)CCCCN3[C@H]2CO)cc1	/	-1	/	/	-2	/
CN(CCC#N)c1ccc(/C=C(\C#N)c2ccccn2)cc1	0	/	4	-1	2	2
CC(=O)CCSc1ncnc2sc(-c3ccccc3)cc12	0	77*	7	43*	-2	69
COc1cccc(C(=O)Cn2c(Br)nc3c2c(=O)n(C)c(=O)n3C)c1	/	9	-1	49*	/	-22
CC(C)[C@@H](C(=O)NC1CCN(Cc2ccccc2)CC1)N1C(=O)N2CCc3c([nH]c4ccccc34)[C@@]2(C)C1=O	0	3	1	-1	27*	3

Assay outcomes from PubChem.
